ABCB6 inh MLPCN – ABCB6 transporter inhibitors, primary screen, K562-ABCB6 cells, flow cytometry, MLPCN library | K562-ABCB6 porphyrin accumulation, 1 h; stronger effect = lower value | ATP-binding cassette sub-family B member 6 (Homo sapiens), Q9NP58 | fluorescence ratio to DMSO, % at 10 µM | hit rate 0.19% among 360,000 | AID 602162, 2011;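 active = fluorescence ratio to DMSO below 75%, the collection mean minus 3 SD; inconclusive = too few cells collected in the well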;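 also: signal is porphyrin accumulated inside mitochondria; 100% equals median channel fluorescence of DMSO control wells; lower ratio means ABCB6 inhibition with less porphyrin fluorescence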
Target sequence (Q9NP58 whole entry, looked up): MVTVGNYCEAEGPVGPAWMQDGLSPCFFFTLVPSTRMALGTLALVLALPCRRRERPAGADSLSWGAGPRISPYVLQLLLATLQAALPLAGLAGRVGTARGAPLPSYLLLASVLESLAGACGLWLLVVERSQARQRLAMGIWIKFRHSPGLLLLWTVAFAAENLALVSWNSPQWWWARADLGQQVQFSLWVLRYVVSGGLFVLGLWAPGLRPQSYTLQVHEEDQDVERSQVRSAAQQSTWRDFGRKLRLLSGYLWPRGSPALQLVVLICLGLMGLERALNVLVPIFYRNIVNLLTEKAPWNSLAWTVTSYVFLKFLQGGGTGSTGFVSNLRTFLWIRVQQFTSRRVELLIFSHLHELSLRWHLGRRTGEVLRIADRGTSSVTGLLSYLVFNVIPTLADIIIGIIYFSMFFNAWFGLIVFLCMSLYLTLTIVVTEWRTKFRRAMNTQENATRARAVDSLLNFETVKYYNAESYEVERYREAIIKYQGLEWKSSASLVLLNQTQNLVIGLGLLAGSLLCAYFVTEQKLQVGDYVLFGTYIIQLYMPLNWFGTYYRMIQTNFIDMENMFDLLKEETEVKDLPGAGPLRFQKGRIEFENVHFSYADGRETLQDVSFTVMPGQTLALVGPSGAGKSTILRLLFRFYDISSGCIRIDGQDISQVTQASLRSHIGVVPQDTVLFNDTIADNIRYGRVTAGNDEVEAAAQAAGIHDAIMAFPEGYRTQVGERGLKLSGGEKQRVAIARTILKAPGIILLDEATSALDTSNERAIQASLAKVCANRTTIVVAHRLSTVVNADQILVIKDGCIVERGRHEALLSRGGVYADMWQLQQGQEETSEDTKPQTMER
Granule exo inh – LAMP-1 surface exposure blockers, TALL-104 cells – cell-based, flow cytometry, MLPCN library, primary screen | TALL-104 LAMP-1 surface exposure; cells stimulated with thapsigargin and PMA | inhibition, % at 10 µM | hit rate 0.66% among 360,000 | AID 651702, 2012;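 active = inhibition above about 55%, limit read from the data; inconclusive = no clear call, values can overlap the other calls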
Myeloid diff MLP – induction of myeloid progenitor differentiation, primary screen, cell-based, flow cytometry, MLPCN library. ER-HoxA9 myeloid progenitors, lysozyme-GFP differentiation. calls only at 10 µM. hit rate 1% among 360,000. AID 624256, 2012;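 active = normalized GFP-positive differentiation at or above the plate's own cutoff, the solvent-only control mean plus 3 SD; inconclusive = no clear call, values can overlap the other calls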;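 also: cells exposed to compound for four days before flow analysis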
Myeloid diff – inducers of myeloid progenitor differentiation, confirmation, cell-based, GFP/Mac1 flow cytometry, cherry pick 01. shares compounds with Myeloid diff MLP. ER-HoxA9 myeloid progenitors, GFP/Mac1 double-positive flow. calls only. hit rate 2% among 2,300;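 active = share of green or green-and-red cells above 9 and 9% in run 1 or 4 and 3% in run 2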
GFP autofluor – counter-screen for myeloid differentiation promoters: compound fluorescence; shares compounds with Myeloid diff MLP; ER-HoxA9 myeloid progenitors, no estrogen, GFP autofluorescence flow cytometry; vehicle wells 0%, positive control 100%; fluorescence response, % (no concentration beside the values); hit rate 7.4% among 2,300; AID 651707;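 active = over 5% cells positive for green fluorescent reporter, or over 2% positive for both it and APC stain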;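 also: range taken on the double positive population between DMSO and positive control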
Active calls of the source: *. A selection: hits, their analogues and other compounds. The true share with any hit is near 1.8%.

`CC(NS(=O)(=O)c1ccc(Br)s1)c1ccccc1` (stereo unspecified) gave ABCB6 inh MLPCN 91.0, Granule exo inh -11.2 and Myeloid diff MLP inactive.
For COc1ccc(-n2c(SCC(N)=O)nnc2-c2ccc(NS(=O)(=O)c3ccc(C)cc3)cc2)cc1 the results were ABCB6 inh MLPCN 100.0, Granule exo inh 1.7, Myeloid diff MLP active, Myeloid diff inactive and GFP autofluor 0.3.
Screening CC1CCN(c2ccc3nnc(CCC(=O)NCC(C)c4ccccc4)n3n2)CC1 (stereo unspecified) returned ABCB6 inh MLPCN 99.0, Granule exo inh 6.9 and Myeloid diff MLP inactive.
CC[N+](CC)(CC#Cc1ccccc1)CC#Cc1ccccc1 was read as ABCB6 inh MLPCN 98.0, Granule exo inh 0.9 and Myeloid diff MLP inconclusive.
For O=C(NN1C(=O)c2ccccc2NC1c1ccco1)c1ccccc1 (stereo unspecified) the results were ABCB6 inh MLPCN 97.0, Granule exo inh 2.2, Myeloid diff MLP active, Myeloid diff inactive and GFP autofluor 0.5.
For CC1CCN(C(=S)Nc2cccc(S(=O)(=O)N(C)C)c2)CC1 the results were ABCB6 inh MLPCN inactive, Granule exo inh 1.6, Myeloid diff MLP active, Myeloid diff inactive and GFP autofluor 0.3.
Screening CCc1ccc(C(C(=O)NC2CCCC2)N(Cc2cccnc2)C(=O)c2csnn2)cc1 (stereo unspecified) returned ABCB6 inh MLPCN 98.0, Granule exo inh 0.2 and Myeloid diff MLP inactive.
C#CC[N+](CC)(CC)CC#Cc1ccccc1 was read as ABCB6 inh MLPCN 99.0, Granule exo inh -2.1, Myeloid diff MLP active, Myeloid diff active and GFP autofluor 3.7.
Cn1c(C(=O)NCCN2CCOCC2)cc2c(=O)n(C)c3ccccc3c21 was read as ABCB6 inh MLPCN 99.0, Granule exo inh -2.8, Myeloid diff MLP inactive, Myeloid diff inactive and GFP autofluor 3.6.
COc1cc(NC(=O)Cc2ccccc2)ccc1NC(=O)c1ccco1 was read as ABCB6 inh MLPCN 95.0, Granule exo inh -1.1 and Myeloid diff MLP inactive.
`CC(C)[C@H](NC(=O)N1CCn2c1nc1ccccc12)C(=O)N[C@H](Cc1ccccc1)C(=O)O` gave ABCB6 inh MLPCN 98.0, Granule exo inh -7.1 and Myeloid diff MLP inactive.
For CCCCNC(=O)c1c(CSc2ccc(Cl)cc2)noc1C(=O)NCCC the results were ABCB6 inh MLPCN 98.0, Granule exo inh -3.8 and Myeloid diff MLP inactive.
COc1ccc(N2CCN(C(=O)CSc3nnc(CNc4ccccc4)o3)CC2)cc1 was read as ABCB6 inh MLPCN 99.0, Granule exo inh -1.5, Myeloid diff MLP inactive, Myeloid diff inactive and GFP autofluor 0.7.
COc1ccc(/C=C/c2onc(C)c2S(=O)(=O)N2CCC(C(=O)N3CCCCCC3)CC2)cc1 was read as ABCB6 inh MLPCN 98.0, Granule exo inh 6.1 and Myeloid diff MLP inactive.
Screening COc1ccc(-c2cc3ccccc3n2CC(O)CN2CCC(C)CC2)cc1 (stereo unspecified) returned ABCB6 inh MLPCN 94.0, Granule exo inh 1.3, Myeloid diff MLP inactive, Myeloid diff inactive and GFP autofluor 0.0.
O=S(=O)(c1ccc(F)c(F)c1)N1CCN(CCc2ccccc2)CC1 was read as ABCB6 inh MLPCN 101.0, Granule exo inh -1.5 and Myeloid diff MLP inactive.
Screening COc1ccc(NC(=O)CN(C)C(=O)CSc2nc3ccccc3s2)cc1 returned ABCB6 inh MLPCN 94.0, Granule exo inh 5.5, Myeloid diff MLP inactive, Myeloid diff inactive and GFP autofluor 0.0.
For CCCCOc1cc(C)nc(NCc2ccccc2)n1 the results were ABCB6 inh MLPCN 95.0, Granule exo inh -3.1 and Myeloid diff MLP inactive.
CCCCNC(=S)NNC(=O)c1csc(C)c1 was read as ABCB6 inh MLPCN 100.0, Granule exo inh 0.8, Myeloid diff MLP inactive, Myeloid diff inactive and GFP autofluor 0.0.
For N#C/C(=C\c1ccc(N2CCOCC2)c([N+](=O)[O-])c1)c1nc2ccccc2[nH]1 the results were ABCB6 inh MLPCN 96.0, Granule exo inh 1.8 and Myeloid diff MLP inactive.
CCO[C@@H]1OC(C(=O)NCc2ccccc2)=C[C@H](c2csc3ccccc23)[C@H]1CCCO was read as ABCB6 inh MLPCN 94.0, Granule exo inh 11.0, Myeloid diff MLP inactive, Myeloid diff inactive and GFP autofluor 0.0.
N#Cc1ccc(-c2c(-c3ccccc3)ncc3cc(F)ccc23)cc1 was read as ABCB6 inh MLPCN 97.0, Granule exo inh -14.8 and Myeloid diff MLP inactive.
Screening C[C@H](NC(=O)N1CCn2c1nc1ccccc12)C(=O)NCc1ccco1 returned ABCB6 inh MLPCN 96.0, Granule exo inh -1.5 and Myeloid diff MLP inactive.
`CC(C)c1ccc(N(CC(=O)NCc2cccnc2)S(=O)(=O)c2ccccc2)cc1` gave ABCB6 inh MLPCN 99.0, Granule exo inh 0.1 and Myeloid diff MLP inactive.
CCO/C=C1/C(=O)N(c2ccccc2OC)C(=O)c2ccccc21 was read as ABCB6 inh MLPCN 101.0, Granule exo inh -1.8 and Myeloid diff MLP inactive.
Cc1nc2n[nH]c(N)c2nc1C was read as ABCB6 inh MLPCN 95.0, Granule exo inh 0.4 and Myeloid diff MLP inactive.
`COCCn1c(N)c(C(=O)NCC2CCCO2)c2nc3ccccc3nc21` (stereo unspecified) gave ABCB6 inh MLPCN 96.0, Granule exo inh -0.1 and Myeloid diff MLP inactive.
CC1(C(=O)NS(=O)(=O)c2cccc(C#N)c2)CCN1C(=O)C1(c2ccc(Cl)cc2)CC1 (stereo unspecified) was read as ABCB6 inh MLPCN 93.0, Granule exo inh -3.3 and Myeloid diff MLP inactive.
Screening COc1ccc(-c2nn(C)c(=O)c3ccccc23)cc1NC(=O)Cn1nc(C)c2ccccc2c1=O returned ABCB6 inh MLPCN 96.0, Granule exo inh -3.4, Myeloid diff MLP active, Myeloid diff inactive and GFP autofluor 0.0.
`COc1ccc(C)cc1S(=O)(=O)N1CCN(C(=O)c2ncoc2-c2ccccc2F)CC1` gave ABCB6 inh MLPCN 99.0, Granule exo inh 3.2 and Myeloid diff MLP inactive.
`CC(=O)c1c(C)n(-c2ccc(Cl)cc2)c2ccc(O)cc12` gave ABCB6 inh MLPCN 97.0, Granule exo inh -14.5 and Myeloid diff MLP inactive.
Screening CN1/C(=C/c2cccc[n+]2CCO)Sc2ccccc21 returned ABCB6 inh MLPCN 115.0, Granule exo inh -0.2 and Myeloid diff MLP inactive.
Screening COc1cc(C)c(NC(=O)COc2ccc3c(c2)CCC3)cc1OC returned ABCB6 inh MLPCN 92.0, Granule exo inh 3.9 and Myeloid diff MLP inactive.
O=C(CC1C[C@H](C(=O)N2CCOCC2)[C@@]2(CCC3CCCC3)c3[nH]c4ccccc4c3CCN2C1=O)NCc1cccc(C(F)(F)F)c1 (stereo partly specified) was read as ABCB6 inh MLPCN 108.0, Granule exo inh 8.5 and Myeloid diff MLP inactive.
Screening CC(CC(=O)Nc1nnc(CC(C)(C)C)s1)c1ccccc1 (stereo unspecified) returned ABCB6 inh MLPCN 101.0, Granule exo inh -6.5 and Myeloid diff MLP inactive.

Screening results: PubChem BioAssay, NMMLSC
